# Experimental data: the supplement of paper PMC3334620
# The full ranking holds about 33,000 sequences; the median of “E-score (-0.5 to 0.5)” is about -0.036, and the highest 2% start at about 0.37. The entries come from a sample that favours the highest values as a whole.
# Molecular target: T1, Yer064c (UniProt P40041)
# T1 sequence: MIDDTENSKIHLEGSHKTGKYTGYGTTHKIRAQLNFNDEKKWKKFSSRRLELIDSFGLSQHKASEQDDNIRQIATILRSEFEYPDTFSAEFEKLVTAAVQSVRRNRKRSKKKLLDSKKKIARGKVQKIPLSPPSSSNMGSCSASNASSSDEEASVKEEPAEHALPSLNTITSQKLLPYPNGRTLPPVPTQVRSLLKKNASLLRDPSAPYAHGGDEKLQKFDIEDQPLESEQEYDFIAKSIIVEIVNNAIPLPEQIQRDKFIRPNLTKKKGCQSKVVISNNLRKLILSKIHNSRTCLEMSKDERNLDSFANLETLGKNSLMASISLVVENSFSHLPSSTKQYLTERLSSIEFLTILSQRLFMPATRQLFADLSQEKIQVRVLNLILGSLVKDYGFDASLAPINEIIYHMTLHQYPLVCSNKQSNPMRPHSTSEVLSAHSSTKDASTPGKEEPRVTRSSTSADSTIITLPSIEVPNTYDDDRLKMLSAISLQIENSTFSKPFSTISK
# Test: PBM E-score (8-mer binding enrichment) (E-score (-0.5 to 0.5)); higher = stronger / more preferred TF binding
# Settings: protein concentration: 200 nM; construct: GST-full length
# Method: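 Universal 'all 10-mer' protein binding microarrays (Agilent AMADID 015681) probed with GST-tagged S. cerevisiae TFs (full-length or DBD) made by in vitro transcription/translation (PURExpress), about 100-200 nM. Bound TF was detected with fluorescent anti-GST. Each ungapped 8-mer (which stands for itself and its reverse complement) is scored by the PBM enrichment score (E-score), a modified Wilcoxon-Mann-Whitney statistic from -0.5 to +0.5, computed with the Universal PBM Analysis Suite. Scale: above 0.35 generally sequence-specific binding.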
row,Sequence,PBM E-score
1,GGACTCAC,0.43
2,AAGACCAG,-0.0791
3,CGTCACAG,-0.031
4,GCGTCAGA,-0.116
5,CGTGATAC,-0.131
6,AGTCAATG,0.377
7,AGACTACT,0.376
8,CGCTGCTC,-0.243
9,CATCACTC,0.0183
10,CACATGTC,0.0407
11,TACTCAAA,0.201
12,CCTGACTA,0.461
13,GGACTCGA,0.118
14,AGACTACC,0.354
15,TACGTCAA,-0.153
16,AAGCTTGG,-0.0782
17,AGACTCTG,0.301
18,CAACTCCG,-0.12
19,CTCATGAA,0.202
20,CCGAAAAA,0.0649
21,CTTTAGAC,0.108
22,ATCAGGGG,-0.00776
23,ACCTTGAA,0.0165
24,TCAATCAA,0.281
25,CAGTCATA,0.448

row,Sequence,PBM E-score
1,GAGTTCGA,0.185
2,CGGTAGTA,0.0891
3,AGTCAGCG,0.453
4,CCGCGTTC,-0.274
5,AATTGTCA,0.0267
6,CGGTTGAC,0.0774
7,GTGAATAA,0.0323
8,GTGACGGA,-0.0635
9,GATGAATA,0.176
10,ACGGCCTG,-0.12
11,TGACTCAA,0.492
12,CCAGTCGC,-0.0128
13,ACATTCAT,0.0768
14,CGTGAGTC,0.48
15,AAATCACG,0.264
16,CAAGAGTG,-0.108
17,AGGAGTGA,0.105
18,TGGCGCAA,-0.15
19,ACCGCCCA,-0.117
20,AACTAGCA,-0.00106
21,ATAGCTGC,0.00331
22,CTGTCACA,0.16
23,CCCGCATA,-0.019
24,CGGGACCA,-0.208
25,AAATCATG,0.385

row,Sequence,PBM E-score
1,ACTTAGTC,0.435
2,ACTCATAG,0.385
3,AGTCACGG,0.469
4,ACTCATGG,0.34
5,CTGTAGTC,0.416
6,ACGGACCA,-0.125
7,AGACACTG,0.0291
8,CTCCTCGA,0.0215
9,CTAGTCAG,0.418
10,AGGCGACC,-0.191
11,ACGACTAG,0.359
12,AGTCGTGG,0.373
13,GGACTCTA,0.193
14,CCAGTCAC,0.313
15,ACCCACCC,0.111
16,CGCTATTC,-0.0435
17,CGTCAACG,0.0184
18,TAAGACCA,0.112
19,CTGCTAAA,-0.141
20,ACACTTTC,-0.0867
21,ACGTGACA,-0.138
22,TAAACCAA,-0.0214
23,AATCGCTC,0.211
24,CCAAGCTC,-0.22
25,AACGGTGC,-0.101

row,Sequence,PBM E-score
1,ATGTCTCC,0.216
2,ACAGTCTC,0.146
3,ACTCAGTC,0.411
4,AGTGACGC,-0.182
5,CTGGCTAA,0.23
6,CATCACGA,0.132
7,ATTAGAAT,0.186
8,TGAGTACA,0.376
9,CGGCCGGC,-0.134
10,ATATCATA,0.00064
11,ACTCATGA,0.402
12,ATCTCAGA,-0.113
13,GATTATGA,0.38
14,AACCACCT,0.0325
15,GGAACTTA,-0.0956
16,ACATCGAT,0.00682
17,ATGAATCG,0.355
18,AAGCGACT,0.369
19,ACGTAGTA,-0.0277
20,ACGCATCT,-0.0617
21,AATCTTCT,0.201
22,AAATGAGG,-0.229
23,GGGTAAAC,0.0204
24,GTCATGAA,0.308
25,AGGACTTG,0.0575

row,Sequence,PBM E-score
1,ATACTCAT,0.371
2,CCGTAGTA,-0.15
3,AAGTCATG,0.465
4,CATGAATG,0.197
5,AATCATAC,0.451
6,CTGACGGA,-0.0463
7,AGTCACGA,0.466
8,ATGACCGG,-0.128
9,ATCGAGTC,0.389
10,TGACTAAA,0.484
11,CGGGTGCC,-0.315
12,CTGATTTC,0.222
13,CATTCATA,0.195
14,CCCCACCC,-0.0582
15,GACTAGCA,0.374
16,ACAGACTA,0.0746
17,AGGCCTCG,-0.184
18,ATATAGTG,0.0402
19,AAGACTAG,0.338
20,TACGACGA,0.071
21,AAGCACCG,-0.164
22,ACAGTCGT,0.198
23,CGTCAGTA,0.0514
24,ATCACCCA,0.135
25,GTACTCAA,0.314

row,Sequence,PBM E-score
1,CTAGGTAC,0.0158
2,ATCGAGAT,-0.151
3,CACTATTA,0.0522
4,AATGGAGA,-0.0502
5,GCAACTAA,0.0789
6,CTGATTAC,0.375
7,CAGTCTTA,0.278
8,ACTGACCC,0.0295
9,CAAGTCAG,0.306
10,GAACTAAC,-0.0243
11,ACTCAACG,0.288
12,ACGCCTAG,-0.133
13,GGTCTTCA,-0.144
14,ACTGAGTA,0.28
15,GGGAGCTA,-0.13
16,GAGTTGCC,-0.149
17,GGAATCAA,0.257
18,ATCCTCGC,-0.043
19,CACGCAAG,-0.11
20,ATTAGTAC,0.205
21,ACCAAGAG,-0.00272
22,ACGTCATG,0.21
23,ACCAACGA,-0.0117
24,AAGTCGGC,-0.0537
25,CGCTGCTA,-0.211

row,Sequence,PBM E-score
1,CGTCACAA,-0.0973
2,GCAAGTCA,0.361
3,GAGGACAC,-0.221
4,TGAAGCCA,0.114
5,GTTATCAA,0.041
6,ACCGGAAG,-0.0509
7,AGATGTCG,-0.0862
8,CGTCAAGA,-0.229
9,ACATCATA,0.107
10,AAACTAAT,0.243
11,ACCTGGTC,-0.12
12,CGGAATCC,-0.0704
13,ACCGGCGG,-0.156
14,CTTTAGTC,0.416
15,GTTGATTA,0.381
16,CCGGCTTA,-0.221
17,TATAATCA,0.387
18,CACGACTC,0.437
19,TACTTACA,-0.0596
20,AAGGAGTC,0.412
21,ATTCAAAT,0.214
22,GACTACAC,0.399
